Among all 59,000 compounds or so, about 25 (0.04%) were called active. This is one part of a sample in which actives are shown more often than they occur. How the calls were made is not given here.
Test: qHTS Assay for Spectroscopic Profiling in Resorufin Spectral Region
Conditions: Compound fluorescence, resorufin region 547/598 nm, buffer; active compounds read high
Source text: NIH Molecular Libraries Screening Centers Network [MLSCN] NIH Chemical Genomics Center [NCGC] […] Occasionally, the artifactual effect may originate from the compound#s own spectral or other biophysical properties which generally tend to track its assay concentration. Pre-screening/profiling the library with respect to the compounds# spectral properties should help one exclude false positives early on. While the most informative fluorescent profiling data set is obtained by performing a full excitation and emission scan of each well by using a monochromator-based plate reader, such an approach is practical only on a very limited scale as scanning each well requires long time. An alternative approach, applied here, is to perform plate reader scans using selected excitation and emission wavelength pairs to generate a multidimensional relational database that correlates compound concentration and the respective relative fluorescence intensity at a given wavelength set. A standard curve of resorufin present on each plate as six-point concentration series, was used to compute a normalized fluorescence response, termed dye-equivalent concentration, for each compound at each concentration.
NCGC Assay Protocol Summary: Buffer: 100 mM Tris buffer, pH 8.0 Dye standard plate: The wells in columns 1 through 4 of a Kalypsys polypropylene 1536-well compound plate were filled with standard solutions of fluorophore corresponding to the spectral region of interest. Solutions of resorufin were placed in the following wells: M1, N1: 3 mM, M2, N2: 300 uM, M3, N3: 30 uM, M4, N4: zero (DMSO), O1, P1: 3 uM, O2, P2: […], O3, P3: 300 nM, O4, P4: zero (DMSO). Assay Steps: Six uL of buffer were dispensed to 1536-well Greiner black plates. Compounds and dye standards (23 nL) were transferred via Kalypsys PinTool. The plates were incubated for 15 min at room temperature, and then read on ViewLux (Perkin-Elmer) High-throughput CCD imager using 547 nm and 598 nm excitation and emission filter set. Keywords: NIH Roadmap, MLSCN, MLI, MLSMR, qHTS, NCGC, Resorufin, Fluorescent Profiling.

| SMILES | max dye-equivalent concentration |
| --- | --- |
| COCCn1c(=O)c(-c2cccs2)nc2cnc(N3CCN(C)CC3)nc21 | inactive |
| Fc1ccccc1CCNc1nnnn1-c1ccccc1 | inactive |
| Cc1ccc(S(=O)(=O)N2CCC(C(=O)N[C@@H](C)C(=O)NCCc3ccccc3)CC2)cc1 | inactive |
| CC(=O)OC(C(=O)NCCc1ccccc1)c1cccnc1 (configuration not stated) | inactive |
| CCS(=O)(=O)N1CCC(C(=O)N2CCN(c3ccccc3)CC2)CC1 | inactive |
| COc1ccccc1-c1nc(NCCNC(C)=O)c2ccccc2n1 | inactive |
| CCCOC(=O)C1=C(C)NC2=C(C(=O)C(C(=O)OC)C(C)C2)C1c1ccc(N(C)C)cc1 (configuration not stated) | inactive |
| COc1ccccc1C1/C(=C(/O)c2ccc(OC(C)C)cc2)C(=O)C(=O)N1c1cc(C)on1 (configuration not stated) | inactive |
| COc1ccc(-n2c(=O)c(-c3cn(C)c4ccccc34)nc3cnc(OC)nc32)cc1 | inactive |
| Cc1nc(NC(CC(C)C)C(=O)O)c2nc(C)oc2n1 (configuration not stated) | inactive |
| Cc1ccc(F)cc1NC(=O)c1cccc(N(C)C)c1 | inactive |
| O=C(CCCn1c(=O)oc2ccccc21)Nc1cccnc1 | inactive |
| O=c1[nH]c(=O)n([C@H]2C[C@H](O)[C@H](CO)O2)cc1Br | inactive |
| NCCNCC1CCNCC1 | inactive |
| CC1(CCC(=O)OC2CCCCC2)OCCO1 | inactive |
| COCCn1c(=O)c(-c2ccccc2)nc2cnc(N3CCOCC3)nc21 | inactive |
| CC(C)(C)c1cc(C(=O)NCc2cccnc2)ccn1 | inactive |
| COc1ccccc1N(C(=O)Cn1nnc2ccccc21)C(C(=O)NCc1ccco1)c1ccc(C)o1 (configuration not stated) | inactive |
| O=C(CCCN1C(=O)CCC1=O)Nc1ccc(Cl)c(C(F)(F)F)c1 | inactive |
| Cc1nc2cnc(N3CCN(C)CC3)nc2n(CCC#N)c1=O | inactive |
| CC(C)C(NC(=O)c1cccc(S(=O)(=O)N2CCOCC2)c1)C(=O)NCCc1ccccn1 (configuration not stated) | inactive |
| O=C(NCc1ccco1)c1cc2sccc2n1Cc1ccc(F)cc1 | inactive |

| SMILES | max dye-equivalent concentration |
| --- | --- |
| COCCNc1ncnc2ccc(-c3ccccc3CN(C)C)cc12 | inactive |
| Cc1ccc(NC(=O)CN2CCC3(O)CCCCC3C2c2ccc3c(c2)OCO3)c(C)c1 (configuration not stated) | inactive |
| CCN(c1ccccc1)S(=O)(=O)c1cccc(C(=O)O)c1 | inactive |
| COc1cc(-c2noc(C3CCCN(S(=O)(=O)c4cccc(Cl)c4)C3)n2)cc(OC)c1OC (configuration not stated) | inactive |
| CCC(C)(C)n1nnnc1C(c1ccccc1OC)N1CCSCC1 (configuration not stated) | inactive |
| CCN(CC)P(=O)(C(NC(=O)OC)C(F)(F)C(F)(F)C(F)(F)C(F)F)N(CC)CC (configuration not stated) | inactive |
| COc1ccc(CN2C(=O)CN=C2Nc2ccc(C)cc2C)cc1 | inactive |
| O=C(CCCn1c(SCC(=O)c2ccc(F)cc2)nc2ccccc2c1=O)NCc1ccco1 | inactive |
| CN(C)CCNC(=O)C(C(=O)c1ccccc1)n1ccccc1=O (configuration not stated) | inactive |
| NS(=O)(=O)c1cc(Cl)c(Cl)c(S(N)(=O)=O)c1 | inactive |
| CN(C)c1ccc(-c2nc(NCCN3CCOCC3)c3ccccc3n2)cc1 | inactive |
| COCCNC(=O)c1snc2ccc(Cl)cc12 | inactive |
| O=C(NC1CCCCC1)c1ccc2c(=O)n(CC3CCCO3)c(=O)[nH]c2c1 (configuration not stated) | inactive |
| Cc1cc(C)nc(NC2=NCC(=O)N2c2ccc(Cl)cc2)n1 | inactive |
| CCc1c(C)nc2ncnn2c1N1CCC(C(=O)NCc2ccc3c(c2)OCO3)CC1 | inactive |
| CCCC(=O)Nc1cc(OCC)c(NC(=O)NC2CCCCC2)cc1OCC | inactive |
| Cc1ccc(C(C)C)c(OCc2nnc(SCC(=O)Nc3nccs3)n2C)c1 | inactive |
| Cc1nc2ccc(S(=O)(=O)NCC(=O)O)cc2s1 | inactive |
| COc1ccc(CCn2c(NCCCN3CCOCC3)nc3c2c(=O)[nH]c(=O)n3C)cc1 | inactive |
| O=C(Nc1cnn(Cc2ccc(Cl)cc2)c1)C1CCCC1 | inactive |
| CCN(CC(=O)NC(C)C)C(=O)CCNC(=O)c1ccc(Cl)cc1 | inactive |
| CCOCCc1c(O)nc(SCC(=O)NCc2ccco2)[nH]c1=O | inactive |

| SMILES | max dye-equivalent concentration |
| --- | --- |
| COCCNc1ccnc(-c2cccc(NS(C)(=O)=O)c2)n1 | inactive |
| CC(C)(C)NC(=O)Cn1nnc(-c2ccccc2Cl)n1 | inactive |
| O=C(NCCCN1CCOCC1)c1cc(-c2ccc(Cl)cc2)on1 | inactive |
| Cc1ccnc(SCCn2c(Br)nc3c2c(=O)[nH]c(=O)n3C)n1 | inactive |
| C=CCC(NCCCO)c1cccc(OC)c1OC (configuration not stated) | inactive |
| Cc1ccc(C)n1C(Cc1ccccc1)C(=O)O (configuration not stated) | inactive |
| COc1cccc2cc(C(=O)N(C)C)c(=O)oc12 | inactive |
| CCOc1ccccc1-n1c(SCC(=O)NCc2ccco2)nnc1-c1ccncc1 | inactive |
| Cc1c(-c2nn(C)c(=O)c3ccccc23)oc2ccc(F)cc2c1=O | inactive |
| Cc1cc(C)c(C)c(S(=O)(=O)Nc2ccc(O)cc2)c1C | inactive |
| Nc1ccc2[nH]cc(CCC(=O)O)c2c1 | inactive |
| O=S(=O)(NCc1ccccn1)c1ccc(Br)s1 | inactive |
| Cc1ccc(C(=O)CS(C)(=O)=O)cc1 | inactive |
| COCCn1c(=O)c(-c2cccc(F)c2)nc2cncnc21 | inactive |
| COCCn1c(=O)c(-c2ccc(OC)cc2)nc2cnc(Oc3cccc(Cl)c3)nc21 | inactive |
| CC(=O)OCc1cc(=O)n(C)c(=O)n1C | inactive |
| COc1cccc(OCC(O)CN2CCN(CCO)CC2)c1 (configuration not stated) | inactive |
| Cc1ccc(C(=O)NCC(=O)O)cc1S(=O)(=O)N1CCCCC1 | inactive |
| CCC(=O)N1CCc2cc(S(=O)(=O)NC(C(=O)N3CCc4ccccc4C3)C(C)C)ccc21 (configuration not stated) | inactive |
| Cc1cc(=O)n2nc(N3CCCC(C(=O)NCCC4=CCCCC4)C3)sc2n1 (configuration not stated) | inactive |
| CN(c1ccccc1)c1ccc(/C=c2\s/c(=C(/C#N)C(=O)C(C)(C)C)n(Cc3ccco3)c2=O)cc1 | 27 nM (active) |
| O=C(CSc1nc2ccccc2o1)N1CCN(c2ccccc2)CC1 | inactive |

| SMILES | max dye-equivalent concentration |
| --- | --- |
| CCOC(=O)N1CCN(C(=O)c2nn(-c3ccc(C)cc3)c(=O)c3c2c2ccccc2n3C)CC1 | inactive |
| CCCCn1c(SCc2ncc(-c3ccccc3)o2)nc2cc(S(N)(=O)=O)ccc21 | inactive |
| Cc1cc(C(F)(F)F)c(C#N)c(SCC(=O)NC2CC2)n1 | inactive |
| CCCCC[C@H](O)CCCC(=O)O | inactive |
| Cc1ccccc1CSc1nnc(-c2cccnc2)n1N | inactive |
| COc1ccc(Cc2nnnn2CC(=O)O)cc1 | inactive |
| CCCCc1cc(=O)oc2cc(C)cc(OCc3nn[nH]n3)c12 | inactive |
| Cc1ccc(-n2c(Cc3cccs3)nnc2SCC(=O)OC(C)C)cc1 | inactive |
| O=C(NCCN=C1NS(=O)(=O)c2ccccc21)c1ccc(S(=O)(=O)N2CCOCC2)cc1 | inactive |
| CC(C)C(c1nnnn1C1CCCC1)N1CCN(c2ccccc2F)CC1 (configuration not stated) | inactive |
| CCN(Cc1ccncc1)C(=O)[C@@H](CO)c1ccccc1 | inactive |
| O=c1cc(-c2ccccc2)nc(N2CCCCC2)[nH]1 | inactive |
| Cc1c(S(=O)(=O)O)ccc(N=Nc2c(O)c(C(=O)O)cc3ccccc23)c1Cl | inactive |
| N#CC1=C(N)Oc2n[nH]c(CSc3ccccc3)c2C12C(=O)Nc1ccccc12 (configuration not stated) | inactive |
| CCCOc1ccccc1-c1nc(SCCC(=O)O)n[nH]1 | inactive |
| Cc1cccc2nc(CNc3ccc(F)cc3)cn12 | inactive |
| CCC(C(=O)N1CCOCC1)n1c(C(=O)OC)cc2occc21 (configuration not stated) | inactive |
| COc1cccc2c(C)c(C(=O)O)[nH]c12 | inactive |
| C[C@@H]1C[C@H]2[C@@H]3C[C@H](F)C4=CC(=O)C=C[C@@]4(C)[C@]3(F)[C@H](O)C[C@]2(C)[C@@]1(O)C(=O)CO | inactive |
| O=C(c1ccco1)N1CCC[C@@]2(CCN(Cc3nccs3)C2)C1 | inactive |
| Cc1ccc(CNC(=O)CN2CCN(Cc3ccc(Cl)cc3)C2=O)cc1 | inactive |
| C[C@H]1O[C@@H](CC(=O)O)Cc2c1c(O)c1c(O)cc(-c3cc(=O)c4c(=O)c5c(c(=O)c=4c3=O)C[C@H](CC(=O)O)O[C@@H]5C)c(O)c1c2O | inactive |

| SMILES | max dye-equivalent concentration |
| --- | --- |
| O=C(Cn1c(=S)nc2ccccn21)N1CCc2ccccc2C1 | inactive |
| CCCCOc1ccc(C(C)(O)CCN2CCOCC2)cc1 (configuration not stated) | inactive |
| CC(=O)Nc1ccc(S(=O)(=O)Nc2ccc(N3CCOCC3)c(F)c2)cc1 | inactive |
| COCCNC(=O)C(c1ccc(C)o1)N(Cc1cccs1)C(=O)c1snc(C(N)=O)c1N (configuration not stated) | inactive |
| CCC(=O)Nc1cccc(NC(=O)CSc2nnnn2C2CCCC2)c1 | inactive |
| COc1cccc(Cn2c(=O)c(-c3cc(F)cc(F)c3)nc3cnc(OC)nc32)c1 | inactive |
| Cc1ccc(N2CCN(c3ccc(C)cc3)C2c2ccccn2)cc1 | inactive |
| CC(CCO)Nc1nc2c([nH]1)c(=O)n(C)c(=O)n2C (configuration not stated) | inactive |
| CCCCNC(=O)c1ccccc1NC(=O)c1ccccc1N(C)S(C)(=O)=O | inactive |
| C=CCn1c(SCc2nnc(-c3ccccc3)o2)nnc1C(O)c1ccccc1 (configuration not stated) | inactive |
| Cc1ccccc1N1CCN(S(=O)(=O)C[C@@]23CC[C@H](C[C@H]2NC(=O)[C@@H](N)CCS(C)(=O)=O)C3(C)C)CC1 | inactive |
| Cc1c(C(=O)CN2CCOCC2)[nH]c2ccccc12 | inactive |
| CCOC(=O)Nc1ccc2c(c1)N(C(=O)CN1CCN3CCCC3C1)c1ccccc1CC2 (configuration not stated) | inactive |
| O=C(CSc1nc2ccccc2[nH]1)c1cccs1 | inactive |
| Cc1cccc(NC(=O)CSc2nc3c(c(=O)[nH]2)CCC3)c1C | inactive |
| CCC(=O)NC(=Nc1nc2ccccc2s1)NC(=O)CC | inactive |
| O=C(O)C1CC=C(Cl)CC1C(=O)NCc1ccccc1 (configuration not stated) | inactive |
| COc1cc2[nH]c(=O)n(CCC(=O)NC3CCN(Cc4ccccc4)CC3)c(=O)c2cc1OC | inactive |
| Cc1noc(NS(=O)(=O)c2ccc(N3CC(O)=C(c4ccccc4)C3=N)cc2)c1C | inactive |

Reference: PubChem BioAssay AID588 (National Center for Advancing Translational Sciences (NCATS), 2007)
